GALK inhibitor – galactokinase (human) inhibition; P51570; Purified GALK, Kinase-Glo residual ATP luminescence; hit rate 0.007% among 270,000; Potency, µM (titrated, usually from 57.5 µM), inactives show top-dose activity change, negative = inhibition, most hits filed as inhibitors; AID 1868; also: potency is read from the fitted curve at half-maximal effect
Target sequence (P51570 whole entry, looked up): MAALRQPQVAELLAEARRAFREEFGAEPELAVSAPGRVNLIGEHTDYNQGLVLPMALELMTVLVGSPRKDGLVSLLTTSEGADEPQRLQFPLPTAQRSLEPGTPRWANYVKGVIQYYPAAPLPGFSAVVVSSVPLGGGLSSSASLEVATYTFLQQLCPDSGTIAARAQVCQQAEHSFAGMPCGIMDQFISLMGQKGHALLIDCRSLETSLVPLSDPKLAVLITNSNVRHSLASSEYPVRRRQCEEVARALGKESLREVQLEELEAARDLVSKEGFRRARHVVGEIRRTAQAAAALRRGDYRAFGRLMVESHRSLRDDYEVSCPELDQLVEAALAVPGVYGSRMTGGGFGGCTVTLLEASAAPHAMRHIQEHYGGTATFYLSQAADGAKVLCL
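5 nM enzyme, 35 uM ATP, 100 uM galactose, 20 mM HEPES pH8.0, 5 mM MgCl2; 1 h RT; residual ATP by Kinase-Glo Plus luminescence, qHTS format.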
RORgamma inh – inhibitors of mouse ROR gamma transcriptional activity | P51450 | Drosophila S2 Gal4-RORgamma UAS-luciferase reporter, 20 h | Potency, µM (series often up to 53.6 µM), for the others: at the top dose activity change, negative = inhibition, most hits filed as inhibitors | hit rate 5.4% among 310,000 | AID 2551; also: potency is read from the fitted curve at half-maximal effect; nearly all actives have a fitted effect of over 60% in size
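Luciferase reporter read in Schneider cells carrying Gal4-RORγ (mouse) and UAS-Photinus luciferase; cells given compound 1 h before 700 uM copper sulfate induction, then incubated 20 h at ambient temperature.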
Gal4-VP16 FLuc – inhibits Gal4-VP16 luciferase reporter, ROR gamma counter-screen. Potency, µM (highest dose often 53.6 µM), inactives show at the top dose activity, negative = inhibition, usual class: inhibitors. hit rate 3.5% among 310,000. Drosophila S2 Gal4-VP16 UAS-luciferase, luminescence, 20 h;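 also: Gal4-VP16 expression switched on by copper sulfate through the metallothionein promoter; potency is read from the fitted curve at half-maximal effect; nearly all actives have a fitted effect of over 50% in size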
Coupling enz – counter-screen for Giardia aldolase inhibitors: coupling enzyme system | coupling enzyme system counterscreen, AmpLite Red fluorescence | activity change, negative = inhibition, % at 58.2 µM, hits read low | hit rate 0.67% among 290,000 | AID 2472; in the data active = activity change below about -30%
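Activity here indicates interference with the coupling reaction, not aldolase inhibition. Compounds at 57.5 uM final met coupling enzymes for 10 min at RT; substrate and AmpLite Red detection followed, with a 525/598 nm fluorescence read after 20 min.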
TrxR1 substrate – rat thioredoxin reductase 1 substrate activity; AID 588456; hit rate 0.01% among 390,000; O89049; purified TrxR1 substrate turnover, NADPH consumption readout; Potency, µM (highest dose often 114 µM), inactives show at the highest dose activity change, negative = substrate turnover; also: potency is read from the fitted curve at half-maximal effect; nearly all actives have a fitted effect of over 50% in size
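Rat TrxR1, dispensed at 90 nM, was prereduced with 400 uM NADPH (final) for 5 min at ~22 deg C, then incubated with compound 15 min before 400 uM selenite. A first-read NADPH fluorescence drop versus no-compound background flagged substrates.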
TrxR1 inh – rat TrxR1 inhibition | O89049 | recombinant rTrxR1, NADPH fluorescence consumption, selenite substrate | Potency, µM (titrated, usually from 114 µM), without a hit: top-dose activity change, negative = inhibition, most hits filed as inhibitors | hit rate 1% among 390,000 | AID 588453; also: potency is read from the fitted curve at half-maximal effect; nearly all actives have a fitted effect of over 65% in size
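Rat TrxR1 (90 nM in the dispensed reagent) was pre-reduced with 400 uM NADPH for 5 min at room temperature, then incubated with compound for 15 min. After 400 uM selenite was added, NADPH fluorescence (Ex 340/Em 450 nm) was followed for 8 min.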
Starred values were filed as active, the others as inactive; u = inconclusive; x = no result given; [ ] = remark or other dose. Sampled rows, rich in hits. Any-hit rate of the full collection: about 5.9%. Unless noted, calls follow the shape of the dose curve; as a rule, active = well fitted curve in the direction sought with a large enough effect; inconclusive = small, poorly fitted or top-dose-only effect, or another doubt; inactive = no such curve, though single readings can be large; an effect the other way counts as inactive or inconclusive. % is scaled to controls: 0 for no effect and ±100 for the full control effect.

SMILES	GALK inhibitor	RORgamma inh	Gal4-VP16 FLuc	Coupling enz	TrxR1 substrate	TrxR1 inh
CC1SC(=S)N(c2ccc(N(C)C)cc2)C1=O (stereo unspecified)	x	11.2µM*	12.6µM*	0.5	3.0%	11.8%
FC(F)(F)c1cccc(-c2nnc3ccc(C(F)(F)F)cn23)c1	2.6%	10µM*	-4.3%	1.7	-5.0%	2.0%
CC(C)CC(=O)NC(NC(=S)Nc1sc2c(c1C#N)CCCC2)C(Cl)(Cl)Cl (stereo unspecified)	-6.0%	10µM*	u	11.3	-3.1%[57.1 µM]	-7.3%[57.1 µM]
CCOC(=O)N(C)S(=O)(=O)c1ccccc1[N+](=O)[O-]	-0.6%	14.4%	20.0%	-0.2	-18.9%	-22.4%
O=S(=O)(NCCc1csc(-c2ccc(C(F)(F)F)cc2)n1)c1ccc2c(c1)OCCO2	-0.3%	u	u	-0.3	1.2%[57.1 µM]	2.2%[57.1 µM]
CCOC(=O)c1oc2nc3c(cc2c1N)COC(C)(C)C3	2.0%	12.1%	27.2%	1.4	61.0%	32.1%
O=C1NC2c3c(Cl)sc(Cl)c3C(=O)C2O1 (stereo unspecified)	x	x	x	x	-4.6%	6.31µM*
COc1cc(NC(=O)C2CCCN(S(=O)(=O)c3ccc4[nH]c(=O)ccc4c3)C2)cc(OC)c1 (stereo unspecified)	6.1%	6.7%	-7.2%	2.0	-0.8%	1.8%
Cc1cccc(CN2CCN(C(=O)CCl)CC2)c1	0.8%	-46.2%	-13.0%	1.7	7.4%	11.2µM*
COc1ccc(C(=O)NN=C2CCCC2)c(OC)c1	4.4%	11.5%	5.0%	0.5	-16.9%	-24.5%
Cc1ccc(-c2nn(-c3ccccc3)cc2CSC(=N)N)cc1	-4.3%	u	u	-2.4	-5.7%	-4.7%
CCOC(=O)c1cccc2c1-c1ccccc1/C2=N/O	-2.7%	-41.7%	u	2.6	2.8%	6.6%
CC(C)NC(=S)NCc1cccs1	-2.2%	u	-5.4%	0.3	-8.7%	-11.2%
O=C(N/N=C\c1ccc(COc2ccc([N+](=O)[O-])cc2)o1)c1ccc(Cl)cc1	-0.4%	12.6µM*	u	3.7	-5.1%	-7.3%
COc1ccc(CCNC(=S)NC(=O)c2cccc(Cl)c2)cc1OC	-1.2%	11.2µM*	u	1.7	5.0%	-9.3%
Cc1cccc(-n2ncc3c(NNC(=O)c4ccco4)ncnc32)c1	0.7%	7.08µM*	7.94µM*	-0.6	5.4%	16.1%
COc1ccc(CNC(=S)Nc2ccc(OC)cc2)cc1	3.7%	10µM*	u	3.1	-3.0%	-9.9%
O=C(Nc1nc2c(s1)CCc1ccccc1-2)c1cccs1	-4.0%	10µM*	-27.0%	-11.4	0.8%	-8.1%
O=C(COC(=O)CCCC1=NS(=O)(=O)c2ccccc2N1)Nc1ccc(Br)cc1	1.8%	-0.2%	-4.0%	x	-6.3%	5.9%
O=C(Nc1nnc(C2=COCCO2)o1)c1ccc(S(=O)(=O)N2CCOCC2)cc1	-1.3%	11.2µM*	-2.1%	-0.3	-11.5%	-9.0%
O=C1C=CC(=O)c2c(O)c(N3CCN(CCO)CC3)c(Cl)c(O)c21	x	x	x	x	56.2µM*	17.8%
Cc1ccc(-c2cc(-c3ccccc3)c(C#N)c(N)n2)o1	1.5%	20µM*	u	-2.3	138.6%[57.1 µM]	-32.6%[57.1 µM]
Cc1onc(-c2ccccc2)c1C(=O)NNC(=S)NC(=O)c1ccc(Br)cc1	0.6%	4.47µM*	3.55µM*	9.5	-11.7%	u
CN1/C(=C\C(=O)c2cncc(Br)c2)C(C)(C)c2ccccc21	2.6%	-75.5%	11.2µM*	-13.2	-20.2%	u
CSc1ccc(/C=N/Nc2nc(C)cc(C)n2)cc1	0.5%	11.2µM*	u	-2.7	0.3%[57.1 µM]	5.4%[57.1 µM]
SMILES	GALK inhibitor	RORgamma inh	Gal4-VP16 FLuc	Coupling enz	TrxR1 substrate	TrxR1 inh
C=CCNC(=S)NNC(=O)C(CC(C)C)CC(C)O (stereo unspecified)	-0.1%	-20.4%	-6.0%	4.1	2.7%[57.1 µM]	-13.9%[57.1 µM]
CCCCN(C(=O)c1cc2c(s1)CCCCC2)c1c(N)n(CCC)c(=O)[nH]c1=O	x	x	x	x	-0.8%	-3.0%
O=C(O)/C=C/C(=O)N1CCc2ccccc21	3.0%	-1.2%	-14.8%	3.2	-3.7%	-1.8%
CCN(CC1CCCO1)C(=O)CCc1nnc(CCc2ccc(OC)cc2)o1 (stereo unspecified)	7.4%	17.7%	-14.4%	3.0	-5.1%	-1.1%
CC(C)n1nc(C(=O)Nc2nc3ccccc3[nH]2)c2ccccc2c1=O	7.7%	1.78µM*	u	1.6	-6.9%	2.3%
COc1cccc(C2=Nn3c(nnc3-c3ccccc3C)SC2)c1	x	u	15.8µM*	-32.1*	x	x
CCOC(=O)COn1c(=O)c(-c2ccc(C)cc2)[n+]([O-])c2ccccc21	0.0%	29.8%	6.1%	1.2	-4.1%	3.1%
Cc1c(Nc2cc(Cl)c3nonc3c2[N+](=O)[O-])c(=O)n(-c2ccccc2)n1C	-1.4%	3.98µM*	3.98µM*	-5.7	-6.7%[57.1 µM]	0.631µM*
COc1ccc(NC(=O)C2=NN(C3CCS(=O)(=O)C3)C(=O)CC2)cc1S(N)(=O)=O (stereo unspecified)	x	x	x	x	-10.6%	10.7%[57.1 µM]
O=C(NC(=S)Nc1ccc(Cl)cc1)c1ccccc1	-2.9%	20µM*	u	5.0	4.0%	-2.2%
O=C(CCC1CCCC1)NCCS(=O)(=O)N1CCN(c2ccc(F)cc2)CC1	x	x	x	x	-13.2%	-13.1%
COc1cccc2oc(-c3ccc(O)cc3)cc(=O)c12	x	-33.4%	u	-2.2	x	x
Cc1ccc(Cn2cc(SCC(=O)Nc3nccs3)c3ccccc32)cc1	0.4%	-42.7%	-15.4%	0.8	3.3%[57.1 µM]	15.0%[57.1 µM]
COC(=O)C(C(C)=O)C1=C/C(=N\S(=O)(=O)c2ccc(C)cc2)c2ccccc2C1=O (stereo unspecified)	0.1%	-19.5%	u	-33.4*	-1.1%	-20.1%
CCCSc1cc(NCCOC(C)=O)c([N+](=O)[O-])c2nonc12	0.1%	-35.1%	13.9%	-38.8*	-9.8%	-5.8%
CCc1ccc(-n2c(O)c(C=NCCN(CC)CC)c(=O)[nH]c2=O)cc1	3.5%	10.1%	11.9%	2.9	-5.3%[57.1 µM]	-3.0%[57.1 µM]
CC(=O)Nc1ccc(S(=O)(=O)NCCC(=O)OCC(=O)c2ccc(Br)cc2)cc1	x	x	x	x	-5.9%	u
Cc1ccccc1OCCN1C(=O)NC2(CCCc3ccccc32)C1=O (stereo unspecified)	-2.8%	2.5%	3.7%	2.7	10.8%[57.1 µM]	14.6%[57.1 µM]
CCOc1c(C)cc(S(=O)(=O)NCc2cccnc2)c(C)c1C	2.8%	17.6%	-6.5%	-0.6	8.3%[57.1 µM]	21.1%[57.1 µM]
Cc1ccc(-c2csc(NC(=S)NC(=O)c3ccco3)n2)cc1	1.8%	5.62µM*	u	0.7	-0.3%	1.9%
CCOC(=O)C1(Cc2ccccc2C(F)(F)F)CCN(C(C)CSC)CC1 (stereo unspecified)	-1.5%	u	-8.1%	1.1	1.5%	20.3%
CCN(CC)Cc1cc(O)c(CN(CC)CC)cc1O	6.2%	-13.0%	-1.4%	-33.3*	7.2%	10µM*
